Test results published in ChEMBL document CHEMBL1157539, “Thousands of chemical starting points for antimalarial lead identification” (Nature, 2010).

Experiments:
Type in all cases: functional
Plasmodium falciparum [1] = assay: GSK_TCMDC: Inhibition of Plasmodium falciparum 3D7 in whole red blood cells, using parasite LDH activity as an index of growth. Test compounds present at 2uM
Plasmodium falciparum [2] = assay: GSK_TCMDC: Inhibition of Plasmodium falciparum Dd2 in whole red blood cells, using parasite LDH activity as an index of growth. Test compounds present at 2uM
HepG2 = assay: GSK_TCMDC: Percent inhibition of human HepG2 cell line. Test compounds present at 10uM.

SMILES | Inhibition (Plasmodium falciparum [1]) [%] | Inhibition (Plasmodium falciparum [2]) [%] | Inhibition (HepG2) [%]
O=C(/C=C/c1ccc(Cl)c(Cl)c1)NCCCCCN1CCCC(CNS(=O)(=O)c2ccc(F)cc2)C1 (configuration not stated) | 91 | 7 | 56
COc1ccc(N2CCN(CCCCNC(=O)c3ccc(NC(=O)c4cc(C(F)(F)F)cc(C(F)(F)F)c4)cc3)CC2)cc1OC | 100 | 100 | 9
CC1(C)N=C(N)N=C(N)N1c1ccccc1.Cl | 98 | 1 | 16
CCCN(Cc1nnc(-c2cccs2)o1)C(=O)CSc1nnnn1-c1cc(C)cc(C)c1 | 92 | 71 | 2
CN(C)CCNCc1ncsc1-c1ccc2c(Nc3ccc(F)cc3Cl)ccnc2c1 | 100 | 95 | 0
O=C1Nc2cccc3c2C1(CCCCCN1CCC(c2c[nH]c4ccncc24)CC1)CCC3 (configuration not stated) | 95 | 3 | 8
Cc1cc(C(=O)CN2C(=O)NC3(CCOc4ccccc43)C2=O)c(C)n1Cc1ccc(F)cc1 (configuration not stated) | 95 | 84 | 1
Cc1cc(N[C@@H](Cc2ccccc2)C(=O)NC2CCCC2)nc(NCCc2cccs2)n1.O=C(O)C(F)(F)F | 99 | 14 | 0
CCc1ccc(C2CCN(CCCCNC(=O)c3ccc(NC(=O)c4ccc(Cl)cc4)cc3)CC2)c(OCCO)c1 | 98 | 100 | 94
Oc1ccc2ccccc2c1C=NNc1nc(=Nc2ccccc2)nc(N2CCOCC2)[nH]1 | 100 | 49 | 66
CCOC(=O)C(C)(C)Oc1ccc(C(=C2CC(C)(C)CC(C)(C)C2)c2ccc(O)cc2)cc1 | 92 | 78 | 0
CN(C)C(=O)C(CC(=O)NCc1ccccc1Cl)N(C)C.CN(C)C(=O)CC(C(=O)NCc1ccccc1Cl)N(C)C.O (configuration not stated) | 96 | 2 | 7
Cn1cncc1C(=O)Nc1cccc(-c2ccc(-c3nc4ccccc4[nH]3)cc2)c1 | 99 | 11 | 0
CN(C)S(=O)(=O)c1ccc(C(=O)N(c2nc(-c3ccccc3)cs2)C2CCCCC2)cc1 | 98 | 46 | 7
Nc1ncc(-c2ccc(NC(=O)Nc3cc(C(F)(F)F)ccc3F)cc2)c(N)n1.O=C(O)C(F)(F)F | 99 | 21 | 96
NC(=O)c1ccc(C(=O)Nc2cccc(-c3cccc(-c4nc5cc(C(F)(F)F)ccc5[nH]4)c3)c2)cc1 | 100 | 36 | 63
COc1ccc2nccc([C@@H](O)CN3CCC(NCc4nc5c(F)cccc5[nH]4)CC3)c2c1.O=C(O)C(=O)O | 100 | 6 | 0
Cc1cc(NC(=O)c2cccs2)ccc1OC1CCN(Cc2ccc(F)cc2)C1.O=C(O)C(F)(F)F (configuration not stated) | 95 | 92 | 0
COc1ccc(CNc2nc(NCc3ccc(C(F)(F)F)cc3)c3cc(OC)c(OC)cc3n2)cc1OC | 100 | 100 | 80
N#CCCN1CCN(Cc2cccc(-c3ccc(-c4nc5ccccc5[nH]4)cc3)c2)CC1.O=C(O)C(F)(F)F | 93 | 20 | 18

SMILES | Inhibition (Plasmodium falciparum [1]) [%] | Inhibition (Plasmodium falciparum [2]) [%] | Inhibition (HepG2) [%]
Brc1ccc(Nc2nc(NCC3CCCO3)c3ccccc3n2)cc1 (configuration not stated) | 100 | 99 | 13
CC(=O)Nc1ccc(C(=O)Nc2cccc(-c3ccc(-c4nc5ccccc5[nH]4)s3)c2)cn1 | 100 | 91 | 9
CCN(CC)/C(=N/C(=N)NCc1ccc(Cl)cc1Cl)NCCCCCCN/C(=N\C(=N)NCc1ccc(Cl)cc1Cl)N(CC)CC | 100 | 99 | 16
Cc1cc(=O)c2cc(Oc3ccc(OC(F)(F)F)cc3)ccc2[nH]1 | 86 | 71 | 20
Cc1cc(-c2cccc3c(NC(=O)N4CCc5cc6nccc(N7CCN8CCC[C@H]8C7)c6cc54)cccc23)cc(C)n1.Cl | 100 | 100 | 12
C[C@@H]1CC[C@H](NC(=O)[C@H](CC2CCCC2)NC(=O)N2CCNCC2)C(=O)CN1S(=O)(=O)c1ccccn1.O=C(O)C(F)(F)F | 84 | 19 | 5
O=C(Nc1cccc(C(F)(F)F)c1)c1cccc2nc(C(F)(F)F)[nH]c12 | 100 | 98 | 81
Cc1ccc(-c2noc(=O)n2CC(=O)Nc2ccccc2-c2ccccc2)cc1 | 100 | 86 | 0
CC(=O)Nc1nc(C(=O)Nc2cccc(-c3ccc(-c4nc5cccc(C)c5[nH]4)cc3)c2)cs1 | 100 | 61 | 100
COc1ccc(CNC2CCCC2)cc1-c1ccc(S(=O)(=O)NCCN2CCCC2)s1.O=C(O)C(F)(F)F | 96 | 17 | 17
C=CCC1OC(=O)c2cc(OC)cc(OC)c21 (configuration not stated) | 95 | 100 | 100
OC1=C2C(=Nc3ccccc3SC2c2cccs2)c2ccccc21 (configuration not stated) | 96 | 93 | 8
CCc1ccc(O)c(-c2cc(C(=O)Nc3cccnc3)[nH]n2)c1 | 98 | 99 | 0
Cc1nc(SCC(=O)N2CCCC2=O)c2c(C)c(C)sc2n1 | 96 | 0 | 45
CN1CCCC(CN2CCN(Cc3cccc(-c4ccc(-c5nc6ccccc6[nH]5)s4)c3)CC2)C1.O=C(O)C(F)(F)F (configuration not stated) | 99 | 99 | 52
Br.CC1(C)NC(N)=NC(=N)N1OCCCCOc1ccccc1 | 95 | 95 | 60
CCc1ccc(NC(=O)c2cccc(CN3CCCN(Cc4cccc(O)c4)CC3)c2)cc1.O=C(O)C(F)(F)F | 99 | 50 | 53
CC(C)C1=CC(=NOS(=O)(=O)c2ccccc2)C=C(C(C)C)C1=O | 92 | 74 | 23
COc1cc2ccccc2cc1OCCCN1CCN(CC(c2ccc(F)cc2)N2CCN(C(C)C)CC2)CC1.Cl (configuration not stated) | 100 | 92 | 72
CC[C@H](C)CNC(=O)c1cncc(-c2ccc(CNC3Cc4ccccc4C3)cc2)c1.O=C(O)C(F)(F)F | 100 | 95 | 14

SMILES | Inhibition (Plasmodium falciparum [1]) [%] | Inhibition (Plasmodium falciparum [2]) [%] | Inhibition (HepG2) [%]
COc1ccccc1C1CCN(C2CCC(NC(=O)/C=C/c3ccc(C(F)(F)F)cc3)CC2)CC1 (configuration not stated) | 88 | 7 | 57
Cc1ccc(C2CCN(CCCCNC(=O)c3ccc(NC(=O)c4ccc(Cl)cc4)cc3)CC2)c(C)c1.Cl | 96 | 10 | 23
CC(C)[C@H](NC(=O)c1c(F)cccc1F)C(=O)Nc1ccc(Cc2nc3ccccc3s2)cc1 | 82 | 72 | 3
CSc1ccc(CN2CCC(NC(=O)c3ccc(-c4cccc(C(F)(F)F)c4)s3)CC2)cc1.O=C(O)C(F)(F)F | 90 | 9 | 68
Cc1cccc2nc(-c3cccc(-c4cccc(CNCc5ccccc5)c4)c3)[nH]c12.O=C(O)C(F)(F)F | 100 | 56 | 3
COc1ccc(NC(=O)C2c3ccccc3C(=O)N(C3CCCC3)C2c2cccs2)cc1OC (configuration not stated) | 90 | 96 | 0
Fc1ccc2[nH]c3c(NCCCN4CCOCC4)ncnc3c2c1 | 98 | 2 | 14
Cc1cnc(NCC2CCCCC2)nc1NCC(=O)Nc1ccccc1.O=C(O)C(F)(F)F | 90 | 51 | 21
CC(Cc1ccc(CN(CC(N)=O)Cc2ccc(CC(C)NCCc3cccc(Cl)c3)cc2)cc1)NCCc1cccc(Cl)c1.O=C(O)C(F)(F)F (configuration not stated) | 95 | 68 | 26
O=C(O)C(F)(F)F.OCC1CCN(Cc2ccc(-c3ccc(-c4nc5cc(C(F)(F)F)ccc5[nH]4)s3)cc2)CC1 | 100 | 90 | 35
O=C(O)C(F)(F)F.c1ccc(CCNCc2ccc(-c3ccc(CNc4ccc5ncccc5c4)cc3)cc2)cc1 | 96 | 27 | 36
Cc1cccc(CNc2nc(C)cc(N[C@@H](CC(C)C)C(=O)NCc3cccc(F)c3)n2)c1.O=C(O)C(F)(F)F | 91 | 32 | 13
CCN(CC)CCN(Cc1ccc(-c2ccc(C(F)(F)F)cc2)cc1)C(=O)Cn1cc(CCCc2cccc(F)c2F)c(=O)c2ccccc21.O=C(O)C(O)C(O)C(=O)O | 89 | 20 | 13
Cc1cc(C)nc(-n2[nH]c(C)c(Cc3ccc(C(C)(C)C)cc3)c2=O)n1 | 88 | 61 | 0
Cc1cc(-c2cccc(CNC3CCCC3)c2)ccc1S(=O)(=O)NCCN1CCCC1.O=C(O)C(F)(F)F | 81 | 7 | 38
Cc1cc(-c2cccc(CNCc3ccccc3)c2)ccc1S(=O)(=O)NCCN1CCCC1.O=C(O)C(F)(F)F | 98 | 58 | 40
COc1ccccc1N1CCN(CCCCNC(=O)c2ccc(NC(=O)c3ccc(C(F)(F)F)cc3)cc2)CC1 | 100 | 37 | 25
CCNc1cc(C(=O)N[C@@H](Cc2ccccc2)[C@H](O)CNC(C)(C)Cc2cccc(Cl)c2)cc(N2CCCCS2(=O)=O)c1.Cl | 97 | 74 | 17
c1cncc(-c2cc(N3CCCCC3)nc(-c3ccncc3)n2)c1 | 99 | 46 | 18
